The campaign covered roughly 39,000 compounds. About 3,300 (8.5%) were called active. This excerpt belongs to a sample that is enriched for actives.
Tested on: HepG2
Assay: cytotoxicity call (relative viability < 0.9)
Settings: 10 µM

| Structure (SMILES) | cytotoxicity call |
| --- | --- |
| C[C@H]1CN([C@@H](C)CO)C(=O)c2cc(C#CCN(C)C)cnc2O[C@H]1CN(C)C(=O)Nc1cccc(F)c1 | inactive |
| CCS(=O)(=O)N1C[C@]2(CN(Cc3cc(ccc3F)F)C2)c2c(n(c3cc(ccc23)OC)C)[C@H]1CO | inactive |
| Cc1noc(C)c1S(=O)(=O)Nc1cccc2c1O[C@H](CN(C)S(=O)(=O)c1ccc(F)cc1)[C@@H](C)CN([C@H](C)CO)C2=O | inactive |
| C[C@@H]1CCCCO[C@H](CN(C)Cc2ccc(C(F)(F)F)cc2)[C@H](C)CN([C@H](C)CO)C(=O)c2cc(NC(=O)c3ccccc3)ccc2O1 | inactive |
| C[C@H]1CN([C@@H](C)CO)C(=O)c2cc(NC(=O)Cc3cn(C)c4ccccc34)ccc2O[C@@H]1CN(C)C(=O)Nc1cccc2ccccc12 | inactive |
| CCNc1nc(NCC)nc(C(=O)OCCO)n1 | active |
| C[C@H]1CCCCO[C@H](CN(C)CC2CCCCC2)[C@@H](C)CN([C@@H](C)CO)C(=O)c2cc(NC(=O)Nc3ccc(F)cc3)ccc2O1 | active |
| C[C@]1(CC(=O)O)C(=O)N=C2C=CC=CN21 | inactive |
| O=C(C[C@H]1C[C@@H]2c3cc(NC(=O)NC4CCCC4)ccc3O[C@@H]2[C@H](CO)O1)NCc1ccc(Oc2ccccc2)cc1 | active |
| Cc1ccc(-c2ccc3c(c2)O[C@@H](CN(C)C(=O)CN(C)C)[C@@H](C)CN([C@H](C)CO)S3(=O)=O)cc1 | inactive |
| C[C@@H]1CCCCO[C@H](CN(C)Cc2ccc(C(=O)O)cc2)[C@H](C)CN([C@@H](C)CO)C(=O)c2cc(NC(=O)Nc3ccc(F)cc3)ccc2O1 | inactive |
| CCS(=O)(=O)NCC[C@H]1CC[C@H](NC(=O)C2CCOCC2)[C@@H](CO)O1 | inactive |
| C[C@H]1CN([C@@H](C)CO)C(=O)c2cc(NC(=O)Nc3ccc(F)cc3)ccc2O[C@@H]1CN(C)CC1CCCCC1 | active |
| C[C@@H]1CN([C@H](C)CO)C(=O)c2cc(NC(=O)CCC(F)(F)F)ccc2O[C@H]1CN(C)S(=O)(=O)c1cn(C)cn1 | inactive |
| C[C@@H]1CN([C@H](C)CO)C(=O)c2c(c3ccccc3n2C)-c2ccccc2CO[C@H]1CN(C)C(=O)Nc1cccc(Cl)c1Cl | inactive |
| C[C@H]1CN([C@@H](C)CO)C(=O)c2cc(NC(=O)Nc3cccc4ccccc34)ccc2O[C@@H]1CN(C)Cc1ccc2c(c1)OCO2 | inactive |
| O=C(CN1CCOCC1)N[C@H]1CC[C@@H](CCNC(=O)Nc2cc(F)ccc2F)O[C@H]1CO | inactive |
| OC[C@@H](O)CN1CCN(c2ccccc2)CC1 | inactive |
| Cc1noc(C)c1NC(=O)Nc1cccc2c1O[C@H](CN(C)C(=O)NC(C)C)[C@H](C)CN([C@@H](C)CO)C2=O | inactive |
| O=C(C[C@H]1C=C[C@@H](NS(=O)(=O)c2ccc(F)cc2)[C@@H](CO)O1)NCc1ccc(Cl)c(Cl)c1 | inactive |

| Structure (SMILES) | cytotoxicity call |
| --- | --- |
| CCCOC(=S)N[C@H]1OC[C@@H](O)[C@@H](O)[C@@H]1O | inactive |
| C[C@H](CO)N1C[C@H](C)[C@@H](CN(C)Cc2ccc(-c3ccccc3)cc2)Oc2ccc(NC(=O)Nc3ccc(C(F)(F)F)cc3)cc2CC1=O | active |
| COc1ccc(S(=O)(=O)N(C)C[C@@H]2Oc3ccc(NS(C)(=O)=O)cc3CC(=O)N([C@H](C)CO)C[C@@H]2C)cc1 | inactive |
| C[C@@H]1CCCCO[C@@H](CN(C)Cc2ccc(C(=O)O)cc2)[C@@H](C)CN([C@H](C)CO)C(=O)c2cc(NC(=O)Nc3cccc4ccccc34)ccc2O1 | inactive |
| Cc1noc(C)c1S(=O)(=O)Nc1ccc2c(c1)C(=O)N([C@@H](C)CO)C[C@H](C)[C@@H](CN(C)C(=O)NC(C)C)O2 | inactive |
| N#Cc1ccc[nH]c1=O | inactive |
| COCCOC(=O)N1C(=O)[C@@]2(c3ccccc31)[C@H](c1ccc(O)cc1)N1[C@H](c3ccccc3)[C@H](c3ccccc3)OC(=O)[C@H]1[C@@H]2C(=O)N1CCc2cc(OC)c(OC)cc2C1 | inactive |
| Cc1noc(C)c1NC(=O)Nc1ccc2c(c1)C(=O)N([C@@H](C)CO)C[C@@H](C)[C@H](CN(C)C(=O)c1ccccc1)OCCCC[C@@H](C)O2 | inactive |
| C[C@H](CO)N1C[C@H](C)[C@H](CN(C)S(=O)(=O)c2cccs2)OCCCC[C@H](C)Oc2ccc(NC(=O)Nc3ccc(F)cc3)cc2C1=O | inactive |
| C[C@@H]1CCCCO[C@H](CN(C)Cc2ccccc2)[C@@H](C)CN([C@@H](C)CO)C(=O)c2cc(NC(=O)Nc3ccc4c(c3)OCO4)ccc2O1 | inactive |
| C[C@@H]1CCCCO[C@@H](CN(C)C(=O)Nc2ccc(C(F)(F)F)cc2)[C@H](C)CN([C@H](C)CO)C(=O)c2cc(NS(C)(=O)=O)ccc2O1 | inactive |
| NNc1ccc2nncn2n1 | inactive |
| CN1C(=S)N[C@@H]2CS(=O)(=O)C[C@@H]21 | inactive |
| Cc1cc(Nc2cc(C)on2)nc([C@H]2CCN(C(=O)CN)C2)n1 | inactive |
| Cc1ccc(S(=O)(=O)Nc2ccc3c(c2)C(=O)N([C@@H](C)CO)C[C@H](C)[C@@H](CN(C)C(=O)Cc2ccccc2)OCCCC[C@H](C)O3)cc1 | inactive |
| COc1ccccc1N1CCN(c2ncc(C(=O)N3CCN(c4cccc(Cl)c4)CC3)c3ccccc23)CC1 | inactive |
| C[C@H]1CN([C@@H](C)CO)C(=O)Cc2cc(NC(=O)Cn3cnnn3)ccc2O[C@H]1CN(C)Cc1ccc(C(=O)Nc2ccccc2N)cc1 | inactive |
| C[C@H]1CCCCO[C@H](CN(C)Cc2ccc(C(F)(F)F)cc2)[C@@H](C)CN([C@@H](C)CO)C(=O)c2cc(NC(=O)Nc3ccc(C(F)(F)F)cc3)ccc2O1 | active |
| C[C@@H]1CCCCO[C@@H](CN(C)S(=O)(=O)c2ccc(F)cc2)[C@@H](C)CN([C@H](C)CO)C(=O)c2cc(NS(C)(=O)=O)ccc2O1 | inactive |
| COc1ccc(NC(=O)Nc2ccc3c(c2)C(=O)N([C@H](C)CO)C[C@@H](C)[C@@H](CN(C)CC2CCCCC2)OCCCC[C@@H](C)O3)cc1 | active |

| Structure (SMILES) | cytotoxicity call |
| --- | --- |
| C[C@@H]1CCCCO[C@H](CN(C)C(=O)Nc2cccc3ccccc23)[C@H](C)CN([C@@H](C)CO)C(=O)c2cc(NC(=O)C3CCCCC3)ccc2O1 | inactive |
| C[C@@H]1CN([C@H](C)CO)S(=O)(=O)c2ccc(C#Cc3ccncc3)cc2O[C@H]1CN(C)S(=O)(=O)c1ccc(F)cc1 | active |
| CC(C)NC(=O)N(C)C[C@@H]1Oc2ccc(NS(=O)(=O)c3ccc(F)cc3)cc2C(=O)N([C@@H](C)CO)C[C@H]1C | inactive |
| C[C@@H]1CCCCO[C@H](CN(C)S(=O)(=O)c2cn(C)cn2)[C@@H](C)CN([C@@H](C)CO)C(=O)c2cc(N(C)C)ccc2O1 | inactive |
| C[C@@H]1CCCCO[C@@H](CN(C)Cc2ccccc2)[C@H](C)CN([C@H](C)CO)C(=O)c2cc(NC(=O)Nc3cccc4ccccc34)ccc2O1 | inactive |
| C[C@H]1CN([C@@H](C)CO)C(=O)c2cc(NC(=O)c3ccncc3)ccc2O[C@H]1CN(C)Cc1ccc(C(=O)O)cc1 | inactive |
| COc1cc2c(cc1O)[C@H](c1ccc(CN3CCCC3)cc1)N(Cc1cc3c(cc1Br)OCO3)CC2 | inactive |
| C[C@H](CO)N1C[C@H](C)[C@H](CN(C)Cc2ccc(Cl)c(Cl)c2)Oc2ccc(NC(=O)CCCCCC(=O)Nc3ccccc3N)cc2CC1=O | inactive |
| COc1ccc(S(=O)(=O)N(C)C[C@H]2OCCCC[C@H](C)Oc3ccc(NS(=O)(=O)c4ccc(Cl)cc4)cc3C(=O)N([C@H](C)CO)C[C@@H]2C)cc1 | active |
| C[C@@H]1CCCCO[C@@H](CN(C)S(=O)(=O)c2ccccc2)[C@H](C)CN([C@H](C)CO)C(=O)c2cc(NC(=O)CCC(F)(F)F)ccc2O1 | inactive |
| CCCc1ccc2c(c1)CNCCC2 | inactive |
| CC[C@H]1OC(=O)[C@H](C)[C@@H](O[C@H]2C[C@@](C)(OC)[C@@H](O)[C@H](C)O2)[C@H](C)[C@@H](O[C@@H]2O[C@H](C)C[C@H](N(C)C)[C@H]2O)[C@](C)(OC)C[C@@H](C)C(=O)[C@H](C)[C@@H](O)[C@]1(C)O | inactive |
| COc1ccc(S(=O)(=O)N(C)C[C@H]2Oc3ccc(NS(=O)(=O)c4ccc(C)cc4)cc3CC(=O)N([C@H](C)CO)C[C@@H]2C)cc1 | inactive |
| CC(C)(C)S(=O)N1Cc2cc(C(=O)N3CCN(Cc4ccccc4)CC3)nc(-c3cccc(-c4cc5ccccc5o4)c3)c2[C@H]1CCO (stereo not given in full) | active |
| C[C@H]1CCCCO[C@@H](CN(C)Cc2ccncc2)[C@@H](C)CN([C@@H](C)CO)C(=O)c2cc(NC(=O)Nc3cccc4ccccc34)ccc2O1 | inactive |
| COCCc1nc2c(c(=O)n(C)c(=O)n2C)n1C | inactive |
| COC(=O)c1cn(CC(N)=O)c2ccccc12 | inactive |
| C=CCC[C@H](Cc1ccc(F)cc1)C(=O)O[C@H](CNC(=O)[C@H](CC=C)CC(=O)N(CCO)Cc1ccccc1)c1ccccc1 | inactive |
| COc1ccc(NC(=O)N(C)C[C@@H]2OCCCC[C@H](C)Oc3ccc(NC(=O)Nc4ccc5c(c4)OCO5)cc3C(=O)N([C@@H](C)CO)C[C@H]2C)cc1 | inactive |
| C[C@@H]1CN([C@@H](C)CO)C(=O)Cc2cc(NC(=O)CCC(F)(F)F)ccc2O[C@H]1CN(C)Cc1ccc(Cl)c(Cl)c1 | active |
